# Experimental data published in article PMC4336329 (PLoS ONE, 2015).
# The whole screen tested about 310,000 compounds, of which about 14,000 (4.5%) showed an effect of 50% or more. Effects have a minus sign here. This is one part of a sample in which strong results are shown more often than they occur.
# Target: human ether-à-go-go-related gene (hERG) potassium channel (human, UniProt Q12809)
# Assay: primary screen, population patch clamp on CHO cells stably expressing hERG; higher = less effect of the substance
# 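Further: peak tail current of the secondary pulse compared with the same well before compound.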
# Chain of human ether-à-go-go-related gene (hERG) potassium channel (Q12809 whole entry, looked up): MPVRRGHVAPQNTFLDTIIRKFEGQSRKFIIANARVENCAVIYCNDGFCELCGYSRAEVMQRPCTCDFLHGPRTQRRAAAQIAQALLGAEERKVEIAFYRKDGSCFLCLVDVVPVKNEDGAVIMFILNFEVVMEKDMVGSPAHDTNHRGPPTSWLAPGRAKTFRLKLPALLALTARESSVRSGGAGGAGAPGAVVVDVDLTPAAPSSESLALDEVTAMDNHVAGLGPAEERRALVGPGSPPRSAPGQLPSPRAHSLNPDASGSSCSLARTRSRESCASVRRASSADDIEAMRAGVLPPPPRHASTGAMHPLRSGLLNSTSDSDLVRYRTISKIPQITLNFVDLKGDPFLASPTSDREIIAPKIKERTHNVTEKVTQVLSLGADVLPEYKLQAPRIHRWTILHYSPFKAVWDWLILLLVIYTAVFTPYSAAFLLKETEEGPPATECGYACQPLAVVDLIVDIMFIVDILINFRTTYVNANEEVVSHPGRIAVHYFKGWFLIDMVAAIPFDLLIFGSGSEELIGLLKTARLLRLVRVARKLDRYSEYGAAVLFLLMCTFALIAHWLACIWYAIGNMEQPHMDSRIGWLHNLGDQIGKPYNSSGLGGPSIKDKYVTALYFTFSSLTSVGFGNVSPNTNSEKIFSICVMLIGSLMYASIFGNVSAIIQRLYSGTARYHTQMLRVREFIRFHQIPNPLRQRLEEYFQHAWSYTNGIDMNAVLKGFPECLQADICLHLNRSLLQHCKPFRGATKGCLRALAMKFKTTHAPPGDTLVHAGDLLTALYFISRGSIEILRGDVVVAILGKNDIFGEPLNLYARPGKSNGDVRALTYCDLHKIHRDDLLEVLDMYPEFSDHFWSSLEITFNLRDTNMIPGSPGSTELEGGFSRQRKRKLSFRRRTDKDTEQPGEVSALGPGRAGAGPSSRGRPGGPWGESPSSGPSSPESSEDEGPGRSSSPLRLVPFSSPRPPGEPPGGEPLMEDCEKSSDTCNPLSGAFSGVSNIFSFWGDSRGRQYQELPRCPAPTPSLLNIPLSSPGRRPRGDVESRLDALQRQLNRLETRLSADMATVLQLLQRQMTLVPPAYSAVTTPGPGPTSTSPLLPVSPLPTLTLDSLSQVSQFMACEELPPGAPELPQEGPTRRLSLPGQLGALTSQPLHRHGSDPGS
row,Structure (SMILES),"hERG current change (%, negative = inhibition) at 10uM [%]"
1,COCCn1c(C)cc(C(=O)CSc2ccc(NC(C)=O)cc2)c1C,12.4
2,Cn1ncc2c(Nc3cccc([N+](=O)[O-])c3)ncnc21,7.09
3,COc1ccc(NC(=S)N2CCN(Cc3ccccc3)CC2)cc1,0.401
4,Cc1cccc(NS(=O)(=O)c2cccc(C(=O)N3CCCC3)c2)c1,4.7
5,CCCc1cc(=O)[nH]c(SCC(=O)c2cc(C)n(CC(F)(F)F)c2C)n1,7.55
6,Nc1scc[n+]1Cc1cccc2cccnc12.[Br-],-12.3
7,Cc1nc2c(C)cccc2cc1C(=O)N/N=C/c1ccc(N(C)C)cc1,-9.49
8,CCOc1cccc(OCCOCCNC(C)(C)C)c1.O=C(O)C(=O)O,3.71
9,COc1ccc(CC(C)N2CCN(c3cccc(C(F)(F)F)c3)CC2)cc1OC (centres unmarked),-65.9
10,N/C(=N\OC(=O)CC1CCCCC1)c1cccc([N+](=O)[O-])c1,-6.21
11,CCc1ccc(C(=O)c2cncc(Br)c2)cc1,-18.3
12,O=C(COc1cccc2cccnc12)N/N=C1\SCC(=O)N1Cc1ccccc1,-44.8
13,CC1CCCC(C)N1C(=O)COC(=O)c1nn(C)c(=O)c2ccccc12 (centres unmarked),1.93
14,COc1ccc(N2CN=C3SCC(=O)N3C2)cc1,11.5
15,CN(C)S(=O)(=O)c1cccc(NC(=O)COC(=O)C2CCN(C(=O)c3ccc(F)cc3)CC2)c1,-50.8
16,CCCn1c(C)cc(C(=O)CSc2nc3nc(C)cc(C)n3n2)c1C,6.97
17,CC(=O)C1C(c2ccc3ncccc3c2)NC(=O)NC1(O)C(F)(F)F (centres unmarked),10.9
18,COc1ccc(C(=O)NCC(C)NC(=O)c2ccc(OC)c(Br)c2)cc1Br (centres unmarked),4.83
19,CCN(c1ccccc1)S(=O)(=O)c1cccc(C(=O)NCC(c2cccs2)N(C)C)c1 (centres unmarked),-48.6
20,Cc1cc(C(=O)Nc2ccccc2N2CCOCC2)c2ccccc2n1,-15.5

row,Structure (SMILES),"hERG current change (%, negative = inhibition) at 10uM [%]"
1,O=c1oc2ccccc2c(O)c1CN1CCCCC1,13.9
2,C=CCN=C1CC(C)(C)CC(=O)/C1=C(\O)c1ccccc1,-6.18
3,COc1ccc(-c2sc(Nc3ccccc3)n[n+]2-c2ccc(F)cc2)cc1Br.[Cl-],4.03
4,Cc1cc(-c2nnc3n2N=C(c2ccc(F)cc2)CS3)n[nH]1,-60.3
5,CCC1CCCCN1CCCNC(=O)c1ccc(CS(=O)(=O)c2ccc(Br)cc2)o1 (centres unmarked),-56.7
6,CC1(C)Cc2c(cnn2-c2ccc(F)cc2)C(NC(=O)CCn2cncn2)C1 (centres unmarked),-69.1
7,CCCn1ncc(CN2CCC(n3nccc3NC(=O)CCc3ccccc3)CC2)c1C,-26.2
8,CC(C)c1cc(NCCCN2CCOCC2)n2c(nc3ccccc32)c1C#N,-79.9
9,CCNc1nc(NC(C)CC)nc(ON=C(C)C)n1 (centres unmarked),-2.23
10,Cc1ccc(Cn2ccsc2=NC(=O)COC(=O)C(C)C)cc1,-15.3
11,COc1ccc(C(=O)Nc2ccc(N3CCOCC3)cc2)cc1OC,1.36
12,COCC(=O)Nc1ccc(C)c(Cl)c1,14.4
13,O=C(Sc1ccc(Cl)cc1)c1cccc(Cn2cc(C(F)(F)F)ccc2=O)c1,18.6
14,O=S(=O)(Nc1ccccn1)c1ccc(Cl)c2ccccc12,19.5
15,O=C(Nc1ccc(-c2nc3ccc(NC(=O)c4cccs4)cc3[nH]2)cc1)c1cccs1,18.1
16,COc1cccc(CC2(CO)CCCN(Cc3ccc(-c4ccco4)cc3)C2)c1 (centres unmarked),-3.75
17,CC1CCc2c(sc(NC(=O)c3ccccc3C(=O)O)c2C#N)C1 (centres unmarked),-0.906
18,CC(C)CC(C(=O)N1CCOCC1)N1Cc2ccccc2C1=O (centres unmarked),29.3
19,CCOC(=O)C1(Cc2ccc(OC)cc2)CCN(C(=O)CCN2CCCC2=O)CC1,-3.22
20,Cc1nc(SCC(=O)N2CC(=O)Nc3ccccc32)c2c(C)c(C)sc2n1,-5.65

row,Structure (SMILES),"hERG current change (%, negative = inhibition) at 10uM [%]"
1,CCOC(=O)C1CCCN(S(=O)(=O)c2ccc(Br)c(OC)c2)C1 (centres unmarked),-14.3
2,CC(=O)Nc1ccc(NC(=O)c2oc3cc(C)c(C)cc3c2C)cc1,7.5
3,Cc1ccc(NC(=O)CSC(N)=O)cc1Cl,7.5
4,CC(C)C(NC(=O)c1ccco1)C(=O)NCC(c1ccco1)N1CCCCC1 (centres unmarked),20
5,CCOC(=O)C1(CC2CCCCO2)CCN(C(=O)Nc2ccccc2)CC1 (centres unmarked),12
6,CC[n+]1c(C)sc2cc(C)ccc21.[I-],15
7,CC(=O)N1CCN(c2ccccc2NC(=O)c2ccc(-c3cccc([N+](=O)[O-])c3)o2)CC1,-75.4
8,CC1CCN(C(=O)c2ccc(Br)c(S(=O)(=O)N3CCOCC3)c2)CC1,-3.74
9,COC(=O)c1ccc(OCCN2CCCCCC2)cc1.O=C(O)C(=O)O,-1.51
10,O=C(Nc1ccc2c(c1)OCO2)C1CCN(C(=O)c2ccc([N+](=O)[O-])cc2)CC1,-84.2
11,COC(=O)Cn1c(=NC(=O)c2ccc(Cl)s2)sc2cc(F)ccc21,20
12,CCC(CC)C(=O)NC12CC3CC(CC(C3)C1)C2,5.15
13,CCN1CCN(c2c(Cl)cccc2NC(=O)c2ccc3c(c2)OCCO3)CC1,-38.4
14,Cc1ccc(S(=O)(=O)NCc2ccc(C(=O)N3CCN(c4ccc([N+](=O)[O-])cc4)CC3)cc2)cc1,-70.7
15,Cc1ccc(S(=O)(=O)N2c3ccccc3OCC2C(C)(C)C)cc1 (centres unmarked),4.08
16,CCCNC(=O)c1ccc(N2CCC3(CC2)CC(c2cccc(Br)c2)=NO3)c(NC(=O)c2ccccc2)c1,-0.8
17,COc1ccc(/C=C/C(=O)NCCCN2CCCCCC2)cc1,-58.3
18,Cc1cccc(NS(=O)(=O)c2csc(C(N)=O)c2)c1,8.92
19,CCCn1c(SCc2nc(-c3cccs3)no2)nnc1-c1ccncc1,-4.13
